PubChem BioAssay (NCATS)
“And” between values parts separate entries of the source, which are not always exact repeats. Equal entries are not always repeated. Records with an inconclusive call do not appear. Entries that show only a call come without a potency. Some structures have more than one record in an assay (separate samples or runs), and their calls can disagree. The source made the active and inactive calls. Calls come from the whole dose curve; as a rule, active = well fitted curve in the direction sought with a large enough effect; inconclusive = small, poorly fitted or top-dose-only effect, or another doubt; inactive = no such curve, though single readings can be large; an effect the other way counts as inactive or inconclusive.

How the values were obtained:
[1] = Viability qHTS for spleen associated tyrosine kinase inhibitor (SYKi) drug resistant MV4-11 cells (AID 1963824); note: nearly all actives have a fitted effect of over 35% in size
Summary of the method: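 SYK inhibitor-resistant MV4-11 AML cells, 500 per well, added to predispensed compounds and incubated 72 hr at 37 C, 5% CO2. Viability measured by CellTiter-Glo luminescence after 10 min at room temperature.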

[2] = Quantitative highthroughput screen to assess conditional lethalithy of NOMO1 cells grown in RPMI1640 with untreated serum (RPMI+s) (AID 1963876); note: nearly all actives have a fitted effect of over 35% in size
Summary of the method: (§1)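 Each medium arm—HPLM with 10% dialyzed FBS, or RPMI1640 with 5 mM glucose and 10% untreated or dialyzed FBS—was screened against an 11-point, 3-fold compound titration for 48 h at 37 °C, with CellTiter-Glo luminescence as endpoint.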

[3] = Quantitative highthroughput screen to assess conditional lethalithy of NOMO1 cells grown in RPMI1640 with dialyzed fetal bovine serum (RPMI+ds) (AID 1963877); note: nearly all actives have a fitted effect of over 30% in size; for Viability: series mostly up to about 46 µM
Summary of the method: as §1

[4] = Quantitative highthroughput screen to assess conditional lethalithy of NOMO1 cells grown in Human Plasma-Like Medium with dialyzed fetal bovine serum (HPLM+ds) (AID 1963878); note: nearly all actives have a fitted effect of over 35% in size
Summary of the method: as §1

[5] = Quantitative highthroughput screen to assess conditional lethalithy of P12 Ichikawa cells grown in Human Plasma-Like Medium with dialyzed fetal bovine serum (HPLM+ds) (AID 1963879); conditions: Potency: viability; note: nearly all actives have a fitted effect of over 35% in size; for Viability: series mostly up to about 46 µM
Summary of the method: as §1

[6] = Quantitative highthroughput screen to assess conditional lethalithy of P12 Ichikawa cells grown in RPMI1640 with dialyzed fetal bovine serum (RPMI+ds) (AID 1963880); conditions: Potency: P12-Ichikawa viability; note: nearly all actives have a fitted effect of over 35% in size
Summary of the method: as §1

[7] = Quantitative highthroughput screen to assess conditional lethalithy of P12 Ichikawa cells grown in RPMI1640 with untreated serum (RPMI+s) (AID 1963881); conditions: Potency: viability; note: nearly all actives have a fitted effect of over 35% in size; for Viability: series mostly up to about 46 µM
Summary of the method: as §1

[8] = Quantitative highthroughput screen to assess conditional lethalithy of SEM cells grown in Human Plasma-Like Medium with dialyzed fetal bovine serum (HPLM+ds) (AID 1963882); note: nearly all actives have a fitted effect of over 35% in size; for Viability: series mostly up to about 46 µM
Summary of the method: as §1

[9] = Quantitative highthroughput screen to assess conditional lethalithy of SEM cells grown in RPMI1640 with unreated serum (RPMI+s) (AID 1963883); note: nearly all actives have a fitted effect of over 35% in size
Summary of the method: as §1

[10] = Quantitative highthroughput screen to assess conditional lethalithy of SEM cells grown in RPMI1640 with dialyzed fetal bovine serum (RPMI+ds) (AID 1963884); note: nearly all actives have a fitted effect of over 35% in size; for Viability: series mostly up to about 46 µM
Summary of the method: as §1

[11] = Cellular viability qHTS for adrenocortical cancer (ACC) cell line SW-13 (AID 1963989); conditions: SW-13 ACC cells viability, CellTiter-Glo, 48 h; activity (max response): stronger effect = lower value; note: nearly all actives have a fitted effect of over 65% in size;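 for activity (max response): cells grown in serum-free medium with ITS supplement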
Summary of the method: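 SW-13 cells in ITS-supplemented serum-free DMEM were plated overnight, then exposed for 48 h at 37C to compound titrations (up to 46 uM final). Viability was read by CellTiter-Glo luminescence; four-parameter logistic fits gave IC50 and efficacy.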

[12] = Cellular viability qHTS for adrenocortical cancer (ACC) cell line NCI-H295R (AID 1963990); note: nearly all actives have a fitted effect of over 60% in size
Summary of the method: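 Luminescent ATP read-out (CellTiter-Glo, 20 min RT) after 48 h drug exposure of NCI-H295R cells; a titration up to 46 uM final. Data normalized to doxorubicin (100% inhibition) and DMSO (0%); 4-parameter fit gives IC50, max response.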
Potency is the fitted concentration of half-maximal effect.

SMILES	Potency [1]	Potency [2]	Potency [3]	Potency [4]	Potency [5]	Potency [6]	Potency [7]	Potency [8]	Potency [9]	Potency [10]	Potency [11]	Potency [12]	activity (max response) [11]
CN(C)CCN1C(=O)c2cccc3cc(N)cc(c23)C1=O	3.72 µM (active)	14.8 µM (active)	18.7 µM (active)	14.8 µM (active)	18.7 µM (active)	18.7 µM (active)	16.6 µM (active)	5.9 µM (active)	5.26 µM (active)	9.35 µM (active)	22.4 µM (active)	22.4 µM (active)	–
Cc1cc(Nc2ncc3c(n2)N(C)C(=O)N(c2cc(NC(=O)c4cccc(C(F)(F)F)c4)ccc2C)C3)n(C)n1	0.0295 µM (active)	1.66 µM (active)	1.18 µM (active)	1.18 µM (active)	16.6 µM (active)	11.8 µM (active)	5.9 µM (active)	0.469 µM (active)	0.372 µM (active)	0.372 µM (active)	0.355 µM (active)	1.26 µM (active)	–
Cc1ccc(C(=O)c2cc(O)c(O)c([N+](=O)[O-])c2)cc1	23.5 µM (active)	inactive	inactive	inactive	inactive	inactive	inactive	inactive	inactive	inactive	–	–	–
CO[C@H]1C=CO[C@@]2(C)Oc3c(C)c(O)c4c(O)c(c5c(c4c3C2=O)NC2(CCN(CC(C)C)CC2)N=5)=NC(=O)C(C)=CC=C[C@H](C)[C@H](O)[C@@H](C)[C@@H](O)[C@@H](C)[C@H](OC(C)=O)[C@H]1C	18.4 µM (active)	inactive	inactive	inactive	inactive	inactive	inactive	inactive	inactive	inactive	–	–	–
O=C(O)c1cc(O)c2c(c1)C(=O)c1cccc(O)c1C2=O	23.5 µM (active)	inactive	inactive	inactive	inactive	inactive	inactive	inactive	inactive	inactive	–	inactive	1.15% (inactive)
CC1=CC2/C=C(\C)CCC3OC(C)(C)OC3CCC(=O)C23C(=O)NC(CC(C)C)C3C1C (stereo not drawn)	7.96 µM (active)	–	–	–	–	–	–	–	–	–	–	–	–
C=Cc1c(C)c2cc3nc(cc4[nH]c(cc5nc(cc1[nH]2)C(C)=C5CCC(=O)O)c(CCC(=O)OC)c4C)[C@@]1(C)C3=CC=C(C(=O)OC)[C@H]1C(=O)OC	7.42 µM (active)	14.8 µM (active)	13.2 µM (active)	14.8 µM (active)	inactive	inactive	14.8 µM (active)	inactive	inactive	inactive	–	–	–
C[C@]12CC/C(=N\OCC(=O)O)C=C1CC[C@@H]1[C@@H]2[C@@H](O)C[C@@]2(C)[C@H]1CC[C@]2(O)C(=O)CO	inactive	–	–	–	–	–	–	–	–	–	–	–	–
NCCc1ccc(O)c(O)c1	inactive and 18.6 µM (active)	14.8 µM (active)	14.8 µM (active)	9.35 µM (active)	inactive	inactive	inactive	18.7 µM (active)	–	26.4 µM (active)	–	inactive	-9.5% (inactive) and -1.11% (inactive)
N[C@H](CSC(c1ccccc1)(c1ccccc1)c1ccccc1)C(=O)O	14.8 µM (active)	inactive	inactive	inactive	inactive	inactive	–	16.6 µM (active)	–	13.2 µM (active)	–	inactive	-17.5% (inactive)
C=C(C)[C@@H]1CC[C@]2(C(=O)O)CC[C@]3(C)[C@H](CC[C@@H]4[C@@]5(C)CC[C@H](O)C(C)(C)[C@@H]5CC[C@]43C)[C@@H]12	2.95 µM (active)	inactive	inactive	inactive	inactive	inactive	–	inactive	–	–	–	inactive	19.8% (inactive)
NC[C@H]1O[C@H](O[C@@H]2[C@@H](O)[C@@H](O[C@H]3O[C@H](CO)[C@@H](O)[C@H](N)[C@@H]3O)[C@H](N)C[C@@H]2N)[C@H](O)[C@@H](O)[C@H]1O	inactive	inactive	inactive	inactive	inactive	inactive	–	inactive	inactive	–	–	inactive	–
O=C(Nc1nc2ccccc2n1CCN1CCOCC1)c1cccc([N+](=O)[O-])c1	2.63 µM (active)	inactive	inactive	inactive	inactive	inactive	inactive	inactive	inactive	inactive	–	inactive	–
CCOC(=O)N1CCC(=C2c3ccc(Cl)cc3CCc3cccnc32)CC1	8.41 µM (active)	inactive	inactive	inactive	inactive	inactive	inactive	–	inactive	11.8 µM (active)	4.61 µM (active)	–	–
CCC(C)N(C)C(=O)c1cc2ccccc2c(-c2ccccc2Cl)n1 (stereo not drawn)	18.6 µM (active)	inactive	inactive	inactive	inactive	inactive	–	inactive	inactive	–	–	–	-6.79% (inactive)
CCc1ccc(CCOc2ccc(CC3SC(=O)NC3=O)cc2)nc1 (stereo not drawn)	inactive	inactive	inactive	inactive	inactive	inactive	inactive	–	inactive	inactive	–	inactive	0.771% (inactive) and -12.6% (inactive)
